Shown are actives, neighbours in structure and some others; about 2.5% of the full set was active somewhere.
Cruzain noTriton – inhibitors of Trypanosoma cruzi cruzain without detergent | AID 1476 | 200,000 compounds, 2.3% hits | Potency, µM, inactives show max response, negative = inhibition, hits mostly inhibitors | purified cruzain, Z-FR-AMC fluorescence, no detergent | P25779;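 also: plate controls were enzyme without inhibitor for no effect and buffer without enzyme for full effect; nearly all actives have a fitted effect of over 40% in size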
Target sequence (P25779 123-467 limits assumed): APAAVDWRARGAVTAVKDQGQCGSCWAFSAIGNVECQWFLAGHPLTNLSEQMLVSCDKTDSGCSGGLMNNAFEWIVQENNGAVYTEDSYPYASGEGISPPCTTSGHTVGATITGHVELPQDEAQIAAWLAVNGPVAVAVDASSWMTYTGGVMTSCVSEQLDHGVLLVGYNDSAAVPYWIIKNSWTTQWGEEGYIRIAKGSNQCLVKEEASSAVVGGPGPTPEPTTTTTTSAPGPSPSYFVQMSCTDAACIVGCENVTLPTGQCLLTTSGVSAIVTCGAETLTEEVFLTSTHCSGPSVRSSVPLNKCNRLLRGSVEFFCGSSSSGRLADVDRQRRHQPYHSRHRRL
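Detergent-free condition (0.00005% Triton X-100) in acetate buffer pH 5.5 with DTT. 1.5 nM enzyme and compound were pre-mixed 15 min, then 2 uM Z-FR-AMC substrate added; reaction progress from fluorescence change between first and third reads (60 s).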
Cruzain Triton – cruzain (T. cruzi) inhibition with detergent; P25779; purified cruzain, Z-FR-AMC fluorescence, 0.01% Triton; Potency, µM, without a hit: max response, negative = inhibition, hits mostly inhibitors; 200,000 compounds, 0.43% hits; AID 1478;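 also: plate controls were neutral wells for no effect and buffer without enzyme for full effect; nearly all actives have a fitted effect of over 40% in size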
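Sodium acetate buffer (100 mM, pH 5.5) containing 5 mM DTT and 0.01% Triton X-100 hosted 1.5 nM cruzain and test compound for 15 min at room temperature. Cleavage of 2 uM Z-FR-AMC was then tracked by fluorescence.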
Starred values were filed as active, the others as inactive; ? = inconclusive. Calls follow the shape of the dose curve; as a rule, active = well fitted curve in the direction sought with a large enough effect; inconclusive = small, poorly fitted or top-dose-only effect, or another doubt; inactive = no such curve, though single readings can be large; an effect the other way counts as inactive or inconclusive. Potency is read from the fitted curve at half-maximal effect.

SMILES | Cruzain noTriton | Cruzain Triton
O=c1cc(-c2ccccc2)n2c(SCc3c(F)cccc3Cl)nnc2[nH]1 | 2.9% | -0.8%
CCCN(CCC)S(=O)(=O)c1ccc(C(=O)N2CCn3c4c(c5cc(C)ccc53)CCCC42)cc1 (configuration not stated) | -1.9% | 1.5%
CCOc1ccccc1NC(=O)Cn1nnc2sc3c(c2c1=O)CCC(C(C)(C)C)C3 (configuration not stated) | -16.2% | -2.0%
O=C(Cn1ncc2c3ccccc3n(Cc3cccc(Cl)c3)c2c1=O)N1CCCCCC1 | -0.8% | -9.6%
Cc1ccc(C(=O)NCC(=O)NCC(=O)OCc2ccc(Cl)cc2)cc1 | 0.5% | -2.9%
CCOC(=O)c1c(Nc2ccc(Cl)cc2)sc(/C=C2\C=Nc3ccccc32)c1O | 7.94µM* | -3.4%
COC(=O)CSc1nnc(NC(=O)/C=C\c2ccc3c(c2)OCO3)s1 | -11.8% | 1.9%
CCCc1nnc2n1N=C(c1ccc(-c3cc(Cl)ccc3Cl)o1)CS2 | 15.8µM* | -3.1%
Cn1cc(/C=C2/SC(=O)N(c3ccccc3)C2=O)c2ccccc21 | ? | 1.0%
Cc1sc2cc3c(c(C(=O)c4ccccc4)[n+]2c1C)-c1cccc2cccc-3c12 | -28.6% | -16.0%
CCCC/C=C/C(NC(=O)c1ccccc1)c1ccccc1 (configuration not stated) | -8.2% | -7.7%
Cc1ccc(Nc2nc(-c3ccc(S(=O)(=O)N4CCCC4)cc3)cs2)cc1C | 12.6µM* | 3.7%
Fc1ccc(CNc2nc3ccc(Cl)cc3n3nnnc23)cc1 | -5.4% | -1.4%
O=C(Nc1c(C(=O)c2ccccc2)oc2ccccc12)c1cc(-c2ccccc2O)n[nH]1 | 12.6µM* | -3.6%
COc1ccc(S(=O)(=O)c2c(C(=O)c3ccc(C)c(C)c3)cnc3ccc(F)cc23)cc1 | 12.6µM* | -2.9%
CN1[C@H]2CC(OC(=O)[C@H](CO)c3ccccc3)C[C@H]1[C@H]1O[C@H]12 (some centres not stated) | 5.1% | 3.9%
Cc1cccc(Nc2nnc(-n3nc(C)cc3C)c3ccccc23)c1 | -15.2% | -4.4%
Cc1ccc(S(=O)(=O)N(Cc2nc(-c3cccc(C)c3)no2)C2CCCCC2)cc1 | -28.6% | -4.7%
Cc1nc(-c2ccc(S(=O)(=O)N3CCCCCC3)cc2)cs1 | -11.7% | -1.6%
O=C(CNC(=O)c1ccccc1)NCC(=O)OCC(=O)c1ccc([N+](=O)[O-])cc1 | -5.7% | -4.4%
COc1cccc(/C=C/c2nc(C#N)c(NCCN(C)C)o2)c1 | 20µM* | 25.1µM*
c1ccc(-c2ccc(CN3C[C@@H]4C(c5ccccc5)C5(c6cccnc6)CC4(C5)[C@H]3c3ccccc3)cc2)cc1 (some centres not stated) | -0.6% | -0.2%
COCCc1nn2c(=O)cc(COC(=O)C(c3ccccc3)c3ccccc3)nc2s1 | ? | -9.2%
Cn1cnc(S(=O)(=O)N2CCCC(C(=O)NCc3ccccc3)C2)c1 (configuration not stated) | -1.8% | 0.4%
Nc1c(C(=O)c2ccccc2)sc2snc(SCC(=O)c3ccccc3)c12 | 12.6µM* | -28.4%
SMILES | Cruzain noTriton | Cruzain Triton
COc1cccc(/C=C/c2nc(C#N)c(N3CCC(C(N)=O)CC3)o2)c1 | ? | 28.2µM*
CCOC(=O)c1c(NC(=O)c2noc3c2CC(C(C)(C)C)CC3)sc2c1CCCC2 (configuration not stated) | -0.7% | -3.5%
CCCC(=O)OCc1cnc(C)c2oc(=O)c(C(=O)Nc3cccc(C(F)(F)F)c3)cc12 | 15.0% | -2.7%
CCSc1nnc(NC(=O)c2cc(C)on2)s1 | -11.1% | -0.7%
Cc1cccc(NC(=O)CN2C(=O)C3(SCC(=O)N3c3ccccc3)c3ccccc32)c1 (configuration not stated) | -16.7% | -5.5%
CCC(=O)N1CCc2cc(S(=O)(=O)NCCC(=O)Nc3ccc(OC)c(Cl)c3)ccc21 | 2.3% | -3.6%
S=C1N[C@H](c2ccccc2)N[C@H](c2ccccc2)S1 | -10.0% | -5.2%
CC1CCC(NC(=O)C2(C)Cc3ccccc3C(=O)N2Cc2ccccc2Cl)CC1 (configuration not stated) | 5.4% | -0.2%
O=c1oc2cc(OCc3ccc([N+](=O)[O-])cc3)ccc2c2c1CCCC2 | 12.6µM* | 1.2%
COC(=O)c1c(C)ccc2c(O)c3c(cc12)C(=O)c1c2c(cc(O)c1C3=O)[C@@]1(C)O[C@@](C)(O2)[C@@H](O)[C@H](N(C)C)[C@H]1O | 2.5% | 4.3%
Cn1c(=N)c(S(=O)(=O)c2ccc(F)cc2)cc2c(=O)n3ccccc3nc21 | ? | 31.6µM*
O=C(Nc1nc(C2C3CC4CC(C3)CC2C4)cs1)c1cc2cc([N+](=O)[O-])ccc2oc1=O (configuration not stated) | 25.1µM* | -2.1%
O=C1C=CC(=O)C(Cl)=C1 | -7.8% | -1.2%
CC(C)c1ccc(C2c3c(-c4ccccc4O)n[nH]c3C(=O)N2CCc2ccccc2)cc1 (configuration not stated) | 20µM* | -3.8%
COc1ccc(/C=C/c2nnc(NC(=O)COc3cccc(C)c3)s2)cc1 | 12.6µM* | 1.6%
Cc1nn(-c2ccc(S(=O)(=O)O)cc2)c(O)c1N=Nc1ccc(-c2ccc(N=Nc3ccc4c(S(=O)(=O)O)cc(S(=O)(=O)O)c(N)c4c3O)c(O)c2)cc1O.[Cu].[Cu] | 0.9% | -5.6%
C[C@H](NC(=O)c1ccc(Cl)c(Cl)c1)c1ccc(-c2ccccc2)cc1 | 0.1% | 0.3%
